Results taken from PubChem BioAssay AID1942 (Johns Hopkins Ion Channel Center, 2009).
In all, about 2,400 compounds went through this assay and about 580 (24%) were called active. Only a sample is shown. Values without a mark were called inactive.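 Rule for the calls: active = activity change at or above the mean plus 3 SD of buffer wells without dofetilide, per plate; inactive = the rest.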

Molecular target: Potassium voltage-gated channel subfamily KQT member 2 (Rattus norvegicus) (UniProt O88943)
Sequence (O88943 whole entry, looked up): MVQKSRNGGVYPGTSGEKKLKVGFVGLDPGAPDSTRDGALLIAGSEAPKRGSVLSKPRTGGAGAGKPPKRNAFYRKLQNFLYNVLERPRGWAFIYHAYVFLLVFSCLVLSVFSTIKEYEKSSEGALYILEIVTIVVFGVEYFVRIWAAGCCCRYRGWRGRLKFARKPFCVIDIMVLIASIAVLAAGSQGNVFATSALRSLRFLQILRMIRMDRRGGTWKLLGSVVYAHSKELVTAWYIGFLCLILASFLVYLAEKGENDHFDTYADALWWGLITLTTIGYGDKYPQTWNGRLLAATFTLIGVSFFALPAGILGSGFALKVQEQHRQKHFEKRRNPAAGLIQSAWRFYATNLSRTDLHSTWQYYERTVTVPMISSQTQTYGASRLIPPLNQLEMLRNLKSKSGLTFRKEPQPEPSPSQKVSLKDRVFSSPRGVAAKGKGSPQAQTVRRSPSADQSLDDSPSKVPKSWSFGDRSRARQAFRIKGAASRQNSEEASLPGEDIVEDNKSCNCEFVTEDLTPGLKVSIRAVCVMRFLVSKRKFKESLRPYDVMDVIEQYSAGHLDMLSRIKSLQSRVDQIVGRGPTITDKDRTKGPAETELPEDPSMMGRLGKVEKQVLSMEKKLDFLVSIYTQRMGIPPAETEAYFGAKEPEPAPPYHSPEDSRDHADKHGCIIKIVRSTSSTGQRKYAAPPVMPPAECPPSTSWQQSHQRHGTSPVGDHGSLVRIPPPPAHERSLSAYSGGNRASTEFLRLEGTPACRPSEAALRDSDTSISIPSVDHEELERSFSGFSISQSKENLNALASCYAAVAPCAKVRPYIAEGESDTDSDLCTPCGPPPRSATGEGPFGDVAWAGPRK
Assay: rat KCNQ2 channel activation by compounds alone, confirmation, counter-screen for hERG block protector project, cell-based, CHO, FluxOR thallium flux (AID 1942);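 note: normalized value minus buffer-control mean plus three SD of buffer wells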
Settings: CHO-KCNQ2 cells, FluxOR thallium flux fluorescence; at 10 µM; active compounds read high

SMILES | activity change, less the hit threshold
CCn1c(O)c(N=NC2=NC(=O)CS2)c2cc(C)ccc21 | -10.5%
COc1cc(C(=O)Nc2ccc(O)cc2C(=O)O)ccc1OC(C)=O | -10.8%
Cc1cc2ccccn2c1C(=S)NC(=O)c1ccccc1 | 40.3% (active)
O=S(=O)(Nc1ccc(Cc2ccncc2)cc1)c1ccc(Cl)c(Cl)c1 | -20.9%
S=C(N/N=C/c1ccccc1Cl)Nc1cccc(Cl)c1Cl | 8.6% (active)
CCc1cccc(C)c1NC(=O)C1=C(C(=O)O)CCCC1 | -15.9%
COCC(=O)N(Cc1ccco1)c1nnc(C2CCOC2)s1 (stereo not given) | -22.7%
S=c1nc(-c2ccccc2)[nH]c2ccc(Br)cc12 | 135% (active)
O=C(NC(=S)NC1CCCc2ccccc21)c1ccco1 (stereo not given) | 7% (active)
CCOc1ccc2[nH]c(=O)c(CN(Cc3ccc(C)cc3)C(=O)N3CCCC3)cc2c1 | -12.4%
COc1ccc(OC)c(NC(=S)NC(=O)c2ccc(Br)o2)c1 | -6.9%
CC(C)=CC(=O)OCC(=O)Nc1ccc(SC(F)F)cc1 | -15.7%
Cc1ccc(CN2CCN(/N=C/c3ccc(O)c(O)c3)CC2)cc1 | -3.7%
O=C1c2cccc3cccc(c23)C(=O)C1(O)O | -5.4%
CCOc1ccc(C(=O)NC(=S)N(Cc2ccccc2)Cc2ccccc2)cc1 | -5.6%
O=C(COc1ccc2ccccc2c1)Nc1ccc(Br)cc1C(=O)O | -9%
COc1ccc(NC(=O)c2ccccc2SC)cc1OC | -19.4%
CNC(=O)c1c(O)c2cccc3c2n(c1=O)CC3 | -22.2%
O=C(N=Nc1c(O)[nH]c2ccc([N+](=O)[O-])cc12)c1cc(-c2ccccc2Cl)nc2ccccc12 | -10.8%
O=c1c2cc(Br)ccc2nc(-c2cccc(C(F)(F)F)c2)n1O | 126% (active)
O=Cc1cc(-c2ccccc2)[nH]c1-c1ccccc1 | -15.3%
Cc1snnc1C(=O)NC(=S)Nc1ccccc1 | 30.3% (active)
CC1(C)Cc2c(ccc3ccccc23)C2=C(C(=O)N3CCCC3)C(=O)C(=O)N21 | -11.1%
CCN(CC)CCCN1C(=O)c2oc3ccccc3c(=O)c2C1c1cccs1 (stereo not given) | 12.9% (active)
CCn1c(=O)c(-[n+]2ccccc2)c(O)c2ccccc21 | -27.1%

SMILES | activity change, less the hit threshold
C=CCSc1nc2sc3c(c2c(=O)n1CC)CCc1ccccc1-3 | 11.4% (active)
O=C(O)c1sccc1OCc1ccccc1 | -0.9%
CCCOC(=O)CN1C(=O)c2ccc(C(=O)OCCC)cc2C1=O | -12.2%
O=S(=O)(Nc1cccc(-n2cnnn2)c1)c1ccc(Cl)nc1 | -9%
O=C(CCc1ccc(S(=O)(=O)N2CCCCC2)cc1)c1nnc(-c2ccccc2)o1 | -13.3%
CCOC(=O)N1CCN(C(=O)CCn2c(=S)[nH]c3ccsc3c2=O)CC1 | -2.5%
O=C(Nc1ccc(Cl)cc1Cl)c1n[nH]c(Cn2cncn2)n1 | -6%
O=c1[nH]c(=O)n(CCc2ccc(F)cc2)c(O)c1C=NCc1ccc2c(c1)OCO2 | -22.5%
Cc1ccc(-c2nc(CSCC(=O)N3CCOCC3)c(C)o2)cc1 | -25.1%
O=C(CCn1c(=S)[nH]c2cc3c(cc2c1=O)OCO3)NCc1ccc(Cl)cc1 | -10.2%
CCCCN1C(=O)/C(=C2/Sc3ccc(Cl)cc3N2CC)SC1=S | -27.6%
O=C(Nc1nc(=O)c2ccccc2s1)c1ccc(Cl)cc1 | -5.6%
CCN(c1ccccc1)S(=O)(=O)c1ccc(NC(=S)NC(=O)c2ccc(Br)o2)cc1 | 0.3% (active)
CCCCOc1ccc(-c2c(C#N)c(N)[nH]c(=S)c2C#N)cc1 | -10.1%
Cn1c(/N=C/c2c(O)ccc3ccccc23)nc2ccccc21 | -14.8%
CC1=NN(C(=O)c2ccc(Cl)cc2)C(O)(c2ccccc2)C1 (stereo not given) | -5.5%
O=[N+]([O-])c1ccc(Nc2ccc(Cl)cc2)nc1 | 3.5% (active)
COc1ccc(/C=C/c2cc(=O)c3cc(Cl)ccc3o2)cc1 | -18.8%
CC(C)CN1C(=O)/C(=C/c2cccs2)NC1=S | 83.6% (active)
CCOC(=O)c1c(CC(C)C)csc1NC(=O)c1ccccc1C(=O)O | -7.7%
CC(C)Oc1ccccc1C1(c2ccccc2)NC(=O)NC1=O (stereo not given) | -22.4%
COc1ccccc1C(=O)NNC(=O)C(=O)NCc1ccccc1 | 18.8% (active)
Cc1ccccc1OCC(=O)NNC(=O)c1ccc2c(=O)n3c(nc2c1)CCC3 | -15.4%
O=C(NC1CCCC1)C(c1ccncc1)N(Cc1ccccc1F)C(=O)c1csnn1 (stereo not given) | -8.5%
O=C1CCCN1C(=O)COc1ccccc1[N+](=O)[O-] | -15.5%

SMILES | activity change, less the hit threshold
CC1Cc2ccccc2N1C(=S)NC(=O)c1ccc(Cl)cc1Cl (stereo not given) | 52.5% (active)
Cc1c(C#N)c(O)[nH]c(=O)c1N=Nc1ccc(Br)cc1C(=O)O | -13.8%
Cc1nc2scc(C)n2c(=O)c1S(=O)(=O)Nc1ccc(N2CCOCC2)cc1 | -19.6%
O=C(O)Cc1ccc(NC(=O)C2CC=CCC2C(=O)O)cc1 (stereo not given) | -17.7%
O=c1ccn(CCCBr)c(=O)[nH]1 | -13.2%
COc1ccc(N(C(=O)c2ccco2)S(=O)(=O)c2cccs2)cc1 | -19.4%
O=[N+]([O-])c1cccnc1Sc1n[nH]c(-c2ccc(Cl)cc2)n1 | -16.6%
CCCCNC1=CC(=O)C(=O)c2ccccc21 | -18.9%
Cc1cccc(N2CCN(C(=O)Cc3c(C(=O)O)[nH]c4ccc(Cl)cc34)CC2)c1C | 16.8% (active)
CC(C)OC(=O)c1c(NS(=O)(=O)c2ccccc2)sc2c1CCCC2 | 9.1% (active)
O=C(O)c1ccc2c(c1)C(=O)N(c1cc([N+](=O)[O-])ccn1)C2=O | -1.1%
CC(C)c1cccc(C(C)C)c1NC(=O)COC(=O)[C@H](C)NC(N)=O | -17.5%
CN1CCN(C(=S)NC(=O)c2ccc(C(C)(C)C)cc2)CC1 | -16.2%
O=C(CN1C(=O)S/C(=C\c2cc(Cl)c(O)c(Cl)c2)C1=O)Nc1ccccc1 | -30.2%
O=C(NC(=S)Nc1nc(-c2ccccc2)cs1)c1cncc(Br)c1 | -12.3%
O=C(NC(=S)Nc1ccccc1N1CCCC1)c1ccc([N+](=O)[O-])cc1 | -8.4%
Oc1ccc(N=Nc2ccccc2-c2nn[nH]n2)c(O)c1 | -0.7%
CCCn1c(SCC(=O)N2CCN(C(C)=O)CC2)nc2sc3c(c2c1=O)CCC3 | 29.6% (active)
CCOc1ccc2[nH]cc(S(=O)(=O)c3ccc(F)cc3)c(=O)c2c1 | -19.1%
C/C(=N\NC(=O)c1cc2ccccc2cc1O)c1ccccn1 | -9.4%
COc1ccc(S(=O)(=O)Nc2ccc(Cl)cn2)c(C)c1C | -12.1%
CCC(c1nnc(SCC(=O)NCCc2ccc(Cl)cc2Cl)o1)N(C)C (stereo not given) | -31.5%
Cc1ccc(/C=C2/C(=N)N3N=C(CC(=O)N4CCCC4)SC3=NC2=O)cc1 | -19.5%
O=C(O)c1cc(N/N=C/c2ccc(-c3ccccc3)cc2)ccc1Cl | -22.4%
CCn1c(O)c(N=NC(=O)CNC(=O)c2ccccc2F)c2ccccc21 | -8.6%

SMILES | activity change, less the hit threshold
N=c1c2cn[nH]c2nc(SCC(=O)c2ccc(Br)cc2)n1-c1ccc(Br)cc1 | -23.7%
COC(=O)c1sc(NC(=S)NC(=O)c2ccc(C)cc2)nc1C | -13.3%
CN(C(=S)NC(=O)c1ccccc1)C1CCCCC1 | 2% (active)
COc1ccc(OC)c(NC(=O)C(=O)NNC(=O)C23CC4CC(CC(C4)C2)C3)c1 | 96.2% (active)
Cc1nnc(C)n1/N=C/c1cc(Br)cc(Br)c1O | 17.8% (active)
O=C(O)CSc1nc2ccccc2nc1Cc1ccccc1F | 1.3% (active)
CCOC(=O)Cc1nc2ccccc2o1 | -2.9%
CC1CCC(n2c(=S)[nH]c3ccccc3c2=O)CC1 (stereo not given) | 47.8% (active)
COc1cc(NS(=O)(=O)c2ccc(NC(=S)Nc3ccccc3)cc2)nc(OC)n1 | -20.8%
CCOC(=O)Cc1csc(NC(=S)NC(=O)c2ccccc2C)n1 | 3.3% (active)
Cc1ccc(Cc2c[nH]c(=S)s2)cc1 | 52.8% (active)
COCCCn1c(=S)[nH]c2sc3c(c2c1=O)CCCC3 | 40.5% (active)
CC1CC(C)CN(CCCNC(=O)Cc2c(C(=O)O)[nH]c3ccccc23)C1 (stereo not given) | -14.9%
O=C(O)CNC(=O)c1ccc(NC(=O)/C(=C/c2ccccc2)NC(=O)c2ccco2)cc1 | -25.9%
COc1cc(NC(=O)c2ccccc2)c(OC)cc1NC(=O)Cc1ccc(Br)cc1 | 12.3% (active)
N/C(=N\OCc1ccccc1)c1nonc1N | -14.5%
CSc1ccc(CNc2nc3ccccc3n3cnnc23)cc1 | -28.3%
O=C(Nc1nc2c(F)cc(F)cc2s1)C1COc2ccccc2O1 (stereo not given) | -25.7%
O=C1C2CC=CCC2C(=O)N1c1ccc(Cc2ccncc2)cc1 (stereo not given) | -5.4%
CC(/C=C1\SC(=S)N(c2ccc(C(=O)O)cc2)C1=O)=C\c1ccccc1 | -20.4%
Cc1ccc(CCNC(=O)c2cccc(NC3=NC4CS(=O)(=O)CC4S3)c2)cc1 (stereo not given) | -10.3%
Cc1ccccc1C(=O)Nc1nc(=S)ss1 | 58.6% (active)
COc1ccc(C(=O)c2oc3ccccc3c2N)cc1 | -8.5%
COc1ccc(C2CC(c3ccc(Cl)cc3Cl)Nc3nc(N)nn32)cc1OC (stereo not given) | -21.7%
NC(=O)CC1NC(=O)c2ccccc21 (stereo not given) | -13.3%
